Measurements from PubChem BioAssay AID602350 (Broad Institute, 2012).
Entries with a potency or affinity are not part of this list. The source made the active and inactive calls.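 Rule for the calls: active = absorbance falls by 30% or more versus neutral controls, with a potency fitted within twice the top valid dose; inconclusive = no clear call, values can overlap the other calls; inactive = change opposite to expected direction, plus the rest.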

Biological target: Protein disulfide-isomerase (Homo sapiens) (UniProt P07237)
Assay: PDI inhibitors, insulin aggregation turbidity, dose response, biochemical, absorbance, cherry-picked samples (AID 602350)

Chain of Protein disulfide-isomerase (Homo sapiens) (P07237 whole entry, looked up): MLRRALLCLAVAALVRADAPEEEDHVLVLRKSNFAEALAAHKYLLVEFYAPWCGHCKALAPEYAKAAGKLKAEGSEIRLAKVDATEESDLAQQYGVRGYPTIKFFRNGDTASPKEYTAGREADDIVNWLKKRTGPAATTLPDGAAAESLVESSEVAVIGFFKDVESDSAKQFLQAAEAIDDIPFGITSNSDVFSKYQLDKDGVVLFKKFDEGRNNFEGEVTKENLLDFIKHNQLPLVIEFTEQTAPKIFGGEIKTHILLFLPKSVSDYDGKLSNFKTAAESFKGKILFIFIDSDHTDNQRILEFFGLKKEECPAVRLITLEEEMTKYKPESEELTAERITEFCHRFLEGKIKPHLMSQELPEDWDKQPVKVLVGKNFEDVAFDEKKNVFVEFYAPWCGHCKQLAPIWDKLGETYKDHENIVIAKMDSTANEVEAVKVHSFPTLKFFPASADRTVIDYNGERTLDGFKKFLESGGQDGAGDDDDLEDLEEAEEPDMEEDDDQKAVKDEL

SMILES | outcome
CCOC(=O)C(C)c1n[nH]c(=O)c2ccccc12 (stereo unspecified) | inactive
Cc1ccc(C(=O)NCCN2C3=NC[C@H](Cc4ccc(O)cc4)N3C[C@H]2Cc2ccc(O)cc2)cc1Br | inactive
CCOC(=O)C1(CC2CC2)CCN(Cc2cc(Cl)c(O)c(OC)c2)CC1 | inactive
COCCN(CC(=O)Nc1ccccc1C(F)(F)F)C(=O)/C=C/c1cc(Cl)c2c(c1)OCCO2 | inactive
O=C(Nc1nccs1)c1ccc(-c2ccccc2[N+](=O)[O-])o1 | inactive
CCOc1c(Cl)cc(CNC(C)(C)CC(C)(C)C)cc1OC | inactive
Cc1cc(=O)c(C(=O)Nc2cccc(C(=O)NC3CC3)c2)nn1-c1ccccc1 | inactive
CC(=O)c1cc(-c2ccccc2)n(CC(=O)Nc2cccc(C)c2)c1C | inactive
CCOC(=O)C1(C)CCCN(C(=O)c2cccc(Cl)c2)C1 (stereo unspecified) | inactive
CCOC(=O)c1c(CN(C)C)n(-c2ccc(C)cc2)c2cc(Br)c(O)cc12 | inactive
O=C1CCC(=O)N1c1nc2nc(-c3ccccc3)cc(-c3ccccc3)n2n1 | inactive
